Data on 12 compounds can be found in PubChem BioAssay (NCI).

The panel holds about 83,000 compounds, 20% with a hit somewhere; the sample as a whole holds those more often.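 The test compound was applied at a single concentration to cells in 96-well plates for 48 hours, and percent growth was recorded.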 Values without a mark were called inactive. The source made the active and inactive calls. How the source made its calls: active means growth percent below 10; inactive means the rest.

Some test systems named below: NCI-H23 lung; NCI-H226 lung; NCI-H322M lung; HOP-62 NSCLC; NCI-H460 lung; HOP-92 NSCLC; NCI-H522 lung; A549/ATCC NSCLC; 786-0 renal; COLO 205 colon.
What all share (experiment): NCI-60 one-dose screen, 48 h (100 = growth as untreated, 0 = no growth, -100 = all killed)
What all share (settings): 10 µM unless noted

On to `O=C1C=CC(=O)c2c1nc1n2CCCC1`, for which the growth in the test on NCI-H23 lung was 39.2%; with NCI-H226 lung, 95%; with NCI-H322M lung it was 29.8%; with HOP-62 NSCLC, 80%; in the test on NCI-H460 lung, 24.6%; with HOP-92 NSCLC, 132%. Moreover, the growth was 72.5% in the test on NCI-H522 lung, 41.6% in the test with A549/ATCC NSCLC, 93.3% in the test with 786-0 renal and 33.2% in the test with COLO 205 colon.
Regarding `NC(=S)N/N=C/c1ccc(OCc2ccccc2)cc1`, the growth was 84% in the test on NCI-H23 lung; 61.1% with NCI-H226 lung; 79.9% in the test on NCI-H322M lung; 93.8% in the test with HOP-62 NSCLC; 86.7% with NCI-H460 lung; 48.5% in the test on HOP-92 NSCLC. The growth in the test on NCI-H522 lung was -24.1% (active); in the test with A549/ATCC NSCLC it was 68.4%; in the test on 786-0 renal, 41.7%; in the test on COLO 205 colon, 56.9%.
With `Cc1cc(Nc2nc(-c3cccnc3)nc3ccccc23)n[nH]1`, the growth is 65.2% in the test with NCI-H23 lung; 43.9% in the test on NCI-H226 lung; 81.3% in the test with NCI-H322M lung; 64.1% in the test with HOP-62 NSCLC; 41.9% with NCI-H460 lung; 55.3% with HOP-92 NSCLC. Moreover, the growth with NCI-H522 lung was 43.7%; with A549/ATCC NSCLC, 19%; in the test on 786-0 renal, 55%; with COLO 205 colon, -10.2% (active).
Consider `CCN(C(=O)CN1CCN(c2cc3c(cc2F)c(=O)c(C(=O)O)cn3C2CC2)CC1)c1nc(-c2ccc(OC)cc2)cs1`, for which the growth in the test on NCI-H23 lung was 66%; in the test on NCI-H226 lung it was 85.8%; with NCI-H322M lung, 38.8%; in the test on HOP-62 NSCLC it was 80.9%; with NCI-H460 lung, -2.51% (active); with HOP-92 NSCLC, 40%. Moreover, the growth is 49% in the test with NCI-H522 lung, 11.4% with A549/ATCC NSCLC, 102% in the test on 786-0 renal and 63.7% with COLO 205 colon.
For `Oc1ccccc1N=Cc1c(O)ccc2ccccc12`, the growth was 88.2% in the test on NCI-H23 lung; 87.3% in the test on NCI-H226 lung; 82.6% with NCI-H322M lung; 83.7% in the test with HOP-62 NSCLC; 81.3% in the test with NCI-H460 lung; 58.3% in the test on HOP-92 NSCLC. In addition, the growth was 81% in the test with NCI-H522 lung, 95.4% with A549/ATCC NSCLC, 86.2% with 786-0 renal and 108% in the test on COLO 205 colon.
Take `C#Cc1nc2ccccc2c(=O)[nH]1`: the growth is 29.9% in the test with NCI-H23 lung; -58.8% (active) in the test with NCI-H226 lung; 29.5% in the test with NCI-H322M lung; -6.19% (active) in the test with HOP-62 NSCLC; 11.1% in the test with NCI-H460 lung; -45.8% (active) in the test on HOP-92 NSCLC. Besides, the growth is -71.9% (active) with NCI-H522 lung, 4.37% (active) in the test on A549/ATCC NSCLC, -64.7% (active) in the test on 786-0 renal and -74.3% (active) with COLO 205 colon.
For the compound `C[C@]12C[C@@H](c3ccoc3)OC(=O)[C@@H]1CC[C@]1(C)[C@@H]2CC[C@@H](O)[C@]1(C)O`, the growth in the test on NCI-H23 lung is 76.1%; in the test on NCI-H226 lung, 107%; in the test on NCI-H322M lung it was 99.2%; with HOP-62 NSCLC it was 49.4%; with NCI-H460 lung it was 50.1%; in the test with HOP-92 NSCLC, 54.2%. Further, the growth is 55.5% with NCI-H522 lung, 49.5% in the test with A549/ATCC NSCLC, 84% in the test with 786-0 renal and 40.9% in the test with COLO 205 colon.
For `Cc1ccc(S(=O)(=O)N(CCc2ccc(Cl)cc2)S(=O)(=O)c2ccc(C)cc2)cc1`, the growth is 90.9% in the test on NCI-H23 lung; 75.2% with NCI-H226 lung; 93.1% in the test on NCI-H322M lung; 103% with HOP-62 NSCLC; 101% in the test with NCI-H460 lung; 88.1% in the test on HOP-92 NSCLC. The growth in the test with NCI-H522 lung was 77.4%; with A549/ATCC NSCLC it was 88.3%; in the test on 786-0 renal, 94.4%; with COLO 205 colon, 111%.
For `COc1ccc(-c2nn(-c3ccccc3)cc2/C=C2\SC(=O)NC2=O)cc1`, the growth with NCI-H23 lung was 94.8%; with NCI-H226 lung, 98.9%; in the test on NCI-H322M lung, 117%; in the test with HOP-62 NSCLC it was 101%; in the test with NCI-H460 lung, 97.5%; in the test on HOP-92 NSCLC it was 96.6%. The growth with NCI-H522 lung is 81.6%; in the test on A549/ATCC NSCLC it was 105%; in the test on 786-0 renal, 81.1%; with COLO 205 colon it was 123%.
Consider `CCN(CC)CC(O)CNc1c2ccc([N+](=O)[O-])cc2nc2cc(OC)c(OC)cc12` (stereo not given), for which the growth in the test with NCI-H23 lung was -27.2% (active); in the test on NCI-H226 lung, -39.1% (active); in the test on NCI-H322M lung it was -43.5% (active); with HOP-62 NSCLC it was -51% (active); with NCI-H460 lung, -49.6% (active); in the test with HOP-92 NSCLC it was -57.4% (active). Besides, the growth with NCI-H522 lung was -65.6% (active); with A549/ATCC NSCLC, -22% (active); in the test with 786-0 renal, -8.36% (active); in the test with COLO 205 colon, -71% (active).
As for `O=C(CCN1CCOCC1)Nc1ccc(Cn2nnc3c2C(=O)c2nnn(Cc4ccc(NC(=O)CCN5CCOCC5)cc4)c2C3=O)cc1`, the growth was -20.9% (active) with NCI-H23 lung; 86.5% in the test with NCI-H226 lung; 10% in the test with NCI-H322M lung; 70.9% in the test with HOP-62 NSCLC; 13.3% in the test on NCI-H460 lung; -20% (active) with HOP-92 NSCLC. For the same compound, the growth was -28.9% (active) in the test with NCI-H522 lung, 84.8% with A549/ATCC NSCLC, 98.5% with 786-0 renal and -73.8% (active) in the test on COLO 205 colon.
On to `CC(C)CC(CC1=CCC2CC1C2(C)C)C1=C(O)C(C)(C)C(=O)C(C)(C)C1=O` (stereo not given), for which the growth in the test on NCI-H23 lung is 5.33% (active); with NCI-H226 lung, 13.7%; in the test with NCI-H322M lung, 9.97% (active); with HOP-62 NSCLC, -4.19% (active); with NCI-H460 lung, 4.62% (active); in the test on HOP-92 NSCLC it was -27.4% (active). Also, the growth is 3.54% (active) with NCI-H522 lung, 0.788% (active) in the test with A549/ATCC NSCLC, 6.76% (active) in the test with 786-0 renal and -65.7% (active) with COLO 205 colon.
